Compound activity as filed in PubChem.
Glioma ERSR ind: induces the endoplasmic reticulum stress response in human glioma cells; Potency, µM, hits mostly activators; actives 0.02% (n = 420,000); AID 602332; U87-MG GRP78 promoter luciferase reporter, 16 h; note: series mostly up to about 76 µM; nearly all actives have a fitted effect of over 35% in size
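Stably transfected U87-MG glioma cells carrying a GRP78-based luciferase sensor; 16 h compound incubation. Luminescence end-point read 10 min after Bright-Glo addition at room temperature.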
TrxR1 inh-1: blocks rat thioredoxin reductase 1; recombinant rTrxR1, NADPH fluorescence consumption, selenite substrate; Potency, µM (highest dose often 114 µM), most hits filed as inhibitors; O89049; actives 1% (n = 390,000); note: nearly all actives have a fitted effect of over 65% in size
Target sequence (O89049 whole entry, looked up): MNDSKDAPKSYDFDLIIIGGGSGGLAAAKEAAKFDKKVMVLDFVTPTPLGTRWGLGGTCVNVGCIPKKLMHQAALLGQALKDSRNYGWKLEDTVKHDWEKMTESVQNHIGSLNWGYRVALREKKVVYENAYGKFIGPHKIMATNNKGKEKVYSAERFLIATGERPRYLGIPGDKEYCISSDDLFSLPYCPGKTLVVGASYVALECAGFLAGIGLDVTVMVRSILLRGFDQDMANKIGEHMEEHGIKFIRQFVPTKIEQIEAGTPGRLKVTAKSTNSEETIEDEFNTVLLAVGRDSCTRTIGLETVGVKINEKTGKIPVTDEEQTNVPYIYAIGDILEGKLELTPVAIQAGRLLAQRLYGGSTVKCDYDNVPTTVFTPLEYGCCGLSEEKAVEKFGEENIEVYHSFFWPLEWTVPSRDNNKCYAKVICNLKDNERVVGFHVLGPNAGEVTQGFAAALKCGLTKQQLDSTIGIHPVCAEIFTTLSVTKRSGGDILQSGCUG
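Rat TrxR1 (90 nM in the dispensed reagent) was pre-reduced with 400 uM NADPH for 5 min at room temperature, then incubated with compound for 15 min. After 400 uM selenite was added, NADPH fluorescence (Ex 340/Em 450 nm) was followed for 8 min.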
ALOX12 inh: inhibitors of human 12S-lipoxygenase ALOX12; Potency, µM (doses to about 108 µM), most hits filed as inhibitors; purified 12hLO, xylenol orange hydroperoxide absorbance; AID 1671190; actives 1.1% (n = 580,000); P18054
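Purified human 12hLO (150 nM final) in 25 mM Hepes, 0.01% Triton X-100, pH 7.0 was preincubated 15 min at room temperature with compound. Then 40 uM arachidonic acid was added, 30 min. Hydroperoxide was read by Fe-XO absorbance ratio 573/405 nm.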
IDH1 R132H inh: inhibitors of human mutant IDH1 R132H; O75874; actives 0.093% (n = 390,000); Potency, µM (highest dose often 76.6 µM), most hits filed as inhibitors; AID 602179; IDH1-R132H enzyme, NADPH consumption, diaphorase/resazurin fluorescence; note: nearly all actives have a fitted effect of over 65% in size
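IDH1-R132H (0.5 ug/mL dispensed) in pH 7.5 Tris buffer was preincubated 30 min with compound, then given a substrate mix of 0.016 mM NADPH and 2 mM alpha-KG for 80 min at room temperature; remaining NADPH was read by diaphorase/resazurin fluorescence.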
TrxR1 substrate: rat thioredoxin reductase 1 substrate activity; actives 0.01% (n = 390,000); Potency, µM (top dose mostly 114 µM); purified TrxR1 substrate turnover, NADPH consumption readout; O89049; note: nearly all actives have a fitted effect of over 50% in size
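Rat TrxR1, dispensed at 90 nM, was prereduced with 400 uM NADPH (final) for 5 min at ~22 deg C, then incubated with compound 15 min before 400 uM selenite. A first-read NADPH fluorescence drop versus no-compound background flagged substrates.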
Apoferritin bind: binds horse apoferritin like a general anesthetic | actives 0.074% (n = 350,000) | apoferritin/1-aminoanthracene competitive binding, fluorescence | AID 485281 | Potency, µM (titrated, usually from 77.5 µM), actives largely listed as inhibitors | P02791; note: nearly all actives have a fitted effect of over 20% in size
Target sequence (P02791 2-175 limits assumed): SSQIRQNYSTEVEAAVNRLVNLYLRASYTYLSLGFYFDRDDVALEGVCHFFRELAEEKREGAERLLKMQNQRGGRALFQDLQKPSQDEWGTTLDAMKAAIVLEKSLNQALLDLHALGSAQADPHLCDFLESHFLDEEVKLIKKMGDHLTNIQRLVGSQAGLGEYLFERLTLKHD
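Read-out: endpoint 1-AMA fluorescence, excitation 380 nm and emission 535 nm, after compounds sit 10 min at room temperature with 10 uM horse-spleen apoferritin in 50% saturated 1-AMA/PBS. Values come from four-parameter Hill fits.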
GR counterassay: glutathione reductase inhibition, TrxR1 selectivity check | purified GR, DTNB reduction absorbance 405 nm kinetic | shares compounds with TrxR1 inh-1 | activity change, negative = inhibition, % at 57.1 µM | 55 tested, under 10 active
TrxR1 inh-2: rat TrxR1 inhibition, primary screen retest; actives 50% (n = 55); shares compounds with TrxR1 inh-1; recombinant TrxR1, NADPH fluorescence consumption, selenite substrate; Potency, µM, actives largely listed as inhibitors; AID 652023
TrxR1 insulin: TrxR1 inhibition in insulin mechanism assay | TrxR1 Trx-coupled insulin reduction, NADPH absorbance 340 nm | shares compounds with TrxR1 inh-1 | Potency, µM | AID 652037 | actives 20% (n = 55);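 active = compounds with a measured potency under 100 micromolar; inconclusive = filed, but no rule given; inactive = potency at or above that, or unmeasurable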
TrxR1 inh-3: rat thioredoxin reductase 1 inhibition, DTNB assay; AID 652256; shares compounds with TrxR1 inh-1; purified TrxR1, DTNB reduction, A412; actives 90% (n = 55); Potency, µM;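 active = a half-inhibiting concentration could be measured and was below 100 µM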
IDH1 autofl: counter-screen for mutant IDH1 inhibitors: fluorescence interference. shares compounds with IDH1 R132H inh. Resorufin detection reagent fluorescence interference, cell-free. 750 tested, under 10 active. inhibition of signal, % at 51.2 µM. AID 623980
IDH1 WT: selectivity of mutant IDH1 inhibitors: human wild-type IDH1 | shares compounds with IDH1 R132H inh | WT IDH1 enzyme, NADPH diaphorase/resazurin fluorescence | Potency, µM (series often up to 115 µM), actives largely listed as inhibitors | actives 9% (n = 750); note: nearly all actives have a fitted effect of over 55% in size
IDH1 R132H conf: confirmation of human mutant IDH1 inhibitors; shares compounds with IDH1 R132H inh; IDH1 R132H enzyme, NADPH diaphorase/resazurin fluorescence; Potency, µM (doses to about 76.6 µM), most hits filed as inhibitors; actives 83% (n = 750); note: nearly all actives have a fitted effect of over 50% in size
Large screens that a line does not name were inactive (follow-up assays come after a bar, where shown); ! = a repeat was not active. A selection: hits, their analogues and other compounds. The true share with any hit is near 1.7%. Unless noted, calls come from the whole dose curve; as a rule, active = well fitted curve in the direction sought with a large enough effect; inconclusive = small, poorly fitted or top-dose-only effect, or another doubt; inactive = no such curve, though single readings can be large; an effect the other way counts as inactive or inconclusive.

COc1cc2c(cc1OCc1ccccc1)N(C(=O)c1ccncc1)CC21CCN(C)CC1	none (no result: Glioma ERSR ind, TrxR1 inh-1, IDH1 R132H inh, TrxR1 substrate, Apoferritin bind)
CCOc1ccc(C2c3c(-c4ccccc4O)n[nH]c3C(=O)N2Cc2ccncc2)cc1 (stereo not drawn)	IDH1 R132H inh inconclusive | IDH1 autofl inactive | IDH1 WT inactive | IDH1 R132H conf 39.8µM
NC1(C(=O)O)CCCc2ccc(N(CCCl)CCCl)cc21 (stereo not drawn)	none (no result: Apoferritin bind)
Clc1ccc(C(c2ccc(Cl)cc2)n2cc[n+](CC(OCc3ccc(Cl)cc3Cl)c3ccc(Cl)cc3Cl)c2)cc1 (stereo not drawn)	TrxR1 inh-1 inconclusive, ALOX12 inh 38.5µM!, IDH1 R132H inh 17.8µM (no result: Apoferritin bind) | IDH1 autofl inactive | IDH1 WT inconclusive | IDH1 R132H conf 7.94µM
CC(C)CCC(=O)OC1CCC2C3CCC4=CC(=O)CC[C@]4(C)C3CC[C@]12C (stereo partly drawn)	none (no result: TrxR1 inh-1, ALOX12 inh, IDH1 R132H inh, TrxR1 substrate, Apoferritin bind)
NC(=O)OCCCc1ccccc1	none (no result: Apoferritin bind)
O=C1C=CC2C3C(=O)N(c4ccccc4)C(=O)C3C1N2Cc1ccccc1 (stereo not drawn)	TrxR1 inh-1 3.55µM (no result: Apoferritin bind) | GR counterassay inactive | TrxR1 inh-2 inconclusive | TrxR1 insulin 17µM | TrxR1 inh-3 1.49µM
COc1cc(C(=O)NC[C@H]2C[C@@H]3CCN2C[C@@H]3c2cc(-c3ccco3)nc(C)n2)cc(OC)c1OC	none (no result: Glioma ERSR ind, TrxR1 inh-1, IDH1 R132H inh, TrxR1 substrate, Apoferritin bind)
O=C1NC(=O)C(=Cc2ccc3c(c2)OCO3)C(=O)N1	ALOX12 inh inconclusive (no result: Glioma ERSR ind, TrxR1 inh-1, IDH1 R132H inh, TrxR1 substrate)
CC(C)CN1Cc2ccccc2-n2ccnc2C12CCN(C(=O)c1ccsc1)CC2	none (no result: Glioma ERSR ind, TrxR1 inh-1, IDH1 R132H inh, TrxR1 substrate, Apoferritin bind)
Cn1c(=O)c2c(-c3ccccc3)n3c(c2n(C)c1=O)C(c1cc(Cl)ccc1O)Nc1ccccc1-3 (stereo not drawn)	IDH1 R132H inh 39.8µM | IDH1 autofl inactive | IDH1 WT inactive | IDH1 R132H conf 14.1µM
COC(=O)C1=C(C)NC(=S)NC1c1ccc(N(CCCl)CCCl)cc1Cl (stereo not drawn)	ALOX12 inh 35.5µM, IDH1 R132H inh inconclusive (no result: Apoferritin bind) | IDH1 autofl inactive | IDH1 WT inactive | IDH1 R132H conf 11.2µM
O=C(O)CSCC(=O)N(Cc1ccccc1)c1nc(-c2ccccc2)c(-c2ccccc2)s1	ALOX12 inh inconclusive, IDH1 R132H inh inconclusive | IDH1 autofl inactive | IDH1 WT inactive | IDH1 R132H conf 39.8µM
Cc1nc2cc(C(F)(F)F)ccc2n1C1CCN(Cc2nnnn2Cc2cccs2)CC1	none
CC(C)CN(CC(C)C)c1ccc(C=C2C(=O)NC(=S)NC2=O)cc1[N+](=O)[O-]	Glioma ERSR ind inconclusive, TrxR1 inh-1 2.51µM, ALOX12 inh inconclusive, IDH1 R132H inh inconclusive, Apoferritin bind inconclusive | IDH1 autofl inactive | IDH1 WT inactive | IDH1 R132H conf 39.8µM
N[C@H](CO)Cc1ccc(O)cc1	none (no result: Glioma ERSR ind, TrxR1 inh-1, IDH1 R132H inh, TrxR1 substrate, Apoferritin bind)
CC(=O)[C@H]1CC[C@H]2[C@@H]3CC=C4C[C@@H](OS(=O)(=O)O)CC[C@]4(C)[C@H]3CC[C@]12C	IDH1 R132H inh 39.8µM (no result: Apoferritin bind) | IDH1 autofl inactive | IDH1 WT inactive | IDH1 R132H conf 39.8µM
COc1cc2c(cc1OC1CCCC1)NC(=O)C21CCN(C(=O)c2cccc(O)c2)CC1	none (no result: Glioma ERSR ind, TrxR1 inh-1, IDH1 R132H inh, TrxR1 substrate, Apoferritin bind)
CCOC(=O)CCCc1cc[c]([Sb](=[O])([OH])[OH])cc1	TrxR1 inh-1 1.12µM (no result: ALOX12 inh, IDH1 R132H inh, Apoferritin bind)
O=C(O)c1cn(Cc2ccccc2)nc1-c1ccccc1	none
C[C@]12CC[C@H](OS(=O)(=O)O)CC1=CCC1C2CC[C@]2(C)C(=O)CC[C@@H]12 (stereo partly drawn)	TrxR1 inh-1 inconclusive (no result: ALOX12 inh, IDH1 R132H inh, TrxR1 substrate, Apoferritin bind)
COc1cc2c(cc1OCc1ccccc1)N(C(=O)c1cc3ccccc3n1C)CC21CCN(C)CC1	ALOX12 inh 31.6µM (no result: Glioma ERSR ind, TrxR1 inh-1, IDH1 R132H inh, TrxR1 substrate, Apoferritin bind)
Cc1cccc(-c2nn3c(=O)cc(CN4CCN(C(=O)COc5ccccc5C)CC4)nc3s2)c1	none (no result: Glioma ERSR ind, TrxR1 inh-1, IDH1 R132H inh, TrxR1 substrate, Apoferritin bind)
CCc1ccc(C(=O)N2CCC3(CC2)c2nccn2-c2ccccc2CN3C)cc1	none (no result: Glioma ERSR ind, TrxR1 inh-1, IDH1 R132H inh, TrxR1 substrate, Apoferritin bind)
Cc1nc2cc(C(F)(F)F)ccc2n1C1CCN(Cc2nnnn2Cc2ccc3c(c2)OCO3)CC1	ALOX12 inh inconclusive, IDH1 R132H inh inconclusive, Apoferritin bind inconclusive | IDH1 autofl inactive | IDH1 WT inactive | IDH1 R132H conf 15.8µM
Fc1ccccc1C1NCc2ccccc2-n2cccc21 (stereo not drawn)	none (no result: Glioma ERSR ind, TrxR1 inh-1, IDH1 R132H inh, TrxR1 substrate, Apoferritin bind)
